Assay results from PubChem BioAssay AID743446 (Broad Institute, 2014).
Entries with a potency or affinity are not part of this list. Calls of active or inactive are those of the source. How the calls were made is not given here.

Experiment: viability loss in HEK293 cells – cell-based, plate reader, cherry-picked samples, cytotoxicity control, dose response (AID 743446)
Conditions: hits give low values; at 26 µM unless noted

Row | SMILES | max activity
1 | CCN(CC)S(=O)(=O)c1cc(C(=O)OCC(=O)Nc2ccc(-c3nc4ccc(C)cc4s3)cc2)ccc1F | -18.3% (inactive)
2 | CC(C)c1ccc(NC(=O)N2CCN(S(=O)(=O)c3ccccc3)CC2)cc1 | 17.9% [at 0.38 µM] (inactive)
3 | Cc1ccc(C(=O)NCCc2cccs2)cc1 | 37.3% [at 3 µM] (inactive)
4 | Cc1ccc(C(=O)NC2CCCCCCC2)c(Cl)c1 | -18.7% [at 0.38 µM] (inactive)
5 | C[C@H](CO)N1C[C@H](C)[C@H](CN(C)C(=O)Nc2ccc(F)cc2)OCCCC[C@H](C)Oc2ccc(NC(=O)C3CCCCC3)cc2C1=O | -10.8% [at 6 µM] (inactive)
6 | CC(C)C(=O)N1CCN(c2ccc(NC(=O)COc3ccccc3[N+](=O)[O-])cc2)CC1 | -46.9% (inactive)
